From PubChem BioAssay (NCI)
About 83,000 compounds went through this panel and 20% of them were active in at least one assay; those are over-represented in the sample as a whole.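 96-well plates, one dose, 48 hours. Percent growth reported; active if below 10.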 Activity calls are given as the source filed them.

Test system: A498 renal
Assay: NCI-60 one-dose screen, 48 h (100 = growth as untreated, 0 = no growth, -100 = all killed)
Settings: 10 µM

Structure (SMILES) | growth
O=C(/C=C/c1ccco1)c1nc2ccccc2n1Cc1ccc(Br)cc1 | 105% (inactive)
O=C(/C=C/c1ccco1)c1nc2ccccc2n1Cc1ccc(F)cc1 | 93.4% (inactive)
COc1cc2cc(C(=O)N3C[C@@H](CCl)c4c3cc(OC(=O)N3CCN(C)[C@@H]5CSSC[C@@H]53)c3ccccc43)[nH]c2c(OC)c1OC | -22.4% (active)
C#CC[Se]C(=O)c1ccc2n[se]nc2c1 | 95.3% (inactive)
O=C(/C=C/c1ccc(Cl)cc1Cl)c1nc2ccccc2n1Cc1ccc(F)cc1 | 94.8% (inactive)
O=C(/C=C/c1ccc(Cl)cc1)c1nc2ccccc2n1Cc1ccc(Br)cc1 | 115% (inactive)
CCOP(=O)(OCC)C(NC(C)=O)C(=O)SCCN (stereo unspecified) | 91.7% (inactive)
COc1cc2cc(C(=O)N3C[C@@H](CCl)c4c3cc(OC(=O)N3CCN(C)[C@@H]5CSSC[C@H]53)c3ccccc43)[nH]c2c(OC)c1OC | -37% (active)
COc1ccc2cc([C@H](C)C(=O)[Se]CCC#N)ccc2c1 | -71.1% (active)
CC12OOC(C)(OO1)C2CCC(=O)OCCNc1ccnc2cc(Cl)ccc12 (stereo unspecified) | 109% (inactive)
CC(C)N=C([Se])NC(=O)c1cccs1 | 36.6% (inactive)
Cc1ccc2[nH]c(=S)n(-c3ccc(F)cc3)c(=O)c2c1 | 98.3% (inactive)
CCOC(=O)C1=C(Nc2ccccc2)C(=O)OC12C(=O)Nc1ccccc12 (stereo unspecified) | 120% (inactive)
CC12CCC3(CCC(=O)NCCCNc4ccnc5cc(Cl)ccc45)[C@@](C)(OO[C@]3(C)O1)O2 | 85.3% (inactive)
CC[C@]12C=CCN3CC[C@@]4(c5ccc(OC)cc5N(C)[C@H]4[C@@](O)(C(=O)OC)[C@@H]1OC(=O)CCCC[P+](C1CCCCC1)(C1CCCCC1)C1CCCCC1)[C@@H]32 | -0.0449% (active)
CC(=O)Oc1ccccc1C(=O)[Se]C(=NC(C)C)NC(C)C | -24.8% (active)

Structure (SMILES) | growth
COCCOCCOCCOc1ccc(-n2cc(CCCN(CCNc3ccnc4cc(Cl)ccc34)C(=O)CCC(=O)O[C@@H]3O[C@@H]4OC5(C)CC[C@H]6[C@H](C)CC[C@@H]([C@H]3C)[C@@]46OO5)nn2)cc1 | 94.9% (inactive)
C[C@H]1[C@@H](CC(=O)N[C@@H](Cc2coc3ccccc23)B(O)O)O[C@@H]2OC3(C)CC[C@H]4[C@H](C)CC[C@@H]1[C@@]24OO3 | 36.6% (inactive)
COP(=O)(CC(F)(F)C(F)(F)F)OC | 131% (inactive)
CC12OOC(C)(OO1)C2CCC(=O)NCCNc1ccnc2cc(Cl)ccc12 (stereo unspecified) | 106% (inactive)
CC[C@]12C=CCN3CC[C@@]4(c5ccc(OC)cc5N(C)[C@H]4[C@@](O)(C(=O)OC)[C@@H]1OC(=O)CCC[P+](c1ccc(C)cc1)(c1ccc(C)cc1)c1ccc(C)cc1)[C@@H]32 | -88.6% (active)
CC(C)N=C([Se])NC(=O)c1ccccc1 | -29.4% (active)
CC[C@]12C=CCN3CC[C@@]4(c5ccc(OC)cc5N(C)[C@H]4[C@@](O)(C(=O)OC)[C@@H]1OC(=O)CCC[P+](C1CCCCC1)(C1CCCCC1)C1CCCCC1)[C@@H]32 | 21.8% (inactive)
CC1=C(COCCOC(=O)c2ccc(S(=O)(=O)F)cc2)C2=C(C)C3(CC3)[C@@](C)(O)C(=O)C2=C1 | -16.9% (active)
CC[C@]12C=CCN3CC[C@@]4(c5ccc(OC)cc5N(C)[C@H]4[C@@](O)(C(=O)OC)[C@@H]1OC(=O)CCCC[P+](c1ccc(OC)cc1)(c1ccc(OC)cc1)c1ccc(OC)cc1)[C@@H]32 | -54.7% (active)
CC1=C(CCC=NNC(N)=O)C2=C(C)C3(CC3)[C@@](C)(O)C(=O)C2=C1 | -67.2% (active)
CC[C@@]12CC(C(=O)OC)=C3Nc4cc5c(cc4[C@@]34CCN(C[C@H]3O[C@H]31)[C@@H]24)[C@@H]1[C@H](O5)[C@@H](O)[C@@]2(CC)CC(C(=O)OC)=C3Nc4cc(OC)ccc4[C@@]34CCN1[C@@H]24 | -15.3% (active)
CCOP(=O)(CC(F)(F)C(F)(F)F)OCC | 126% (inactive)
CC1=C2C(=C[C@@](C)(COP(=O)(Oc3ccccc3)Oc3ccccc3)[C@@H]2O)C(=O)[C@@](C)(O)C12CC2 | -39.4% (active)
CC(=O)Oc1ccccc1C(=O)NC([Se])=NC1CCCCC1 | 16.3% (inactive)
C[C@H]1[C@H](OC(=O)CCC(=O)N(CCCc2cn(-c3ccc(CN4CCOCC4)cc3)nn2)CCNc2ccnc3cc(Cl)ccc23)O[C@@H]2OC3(C)CC[C@H]4[C@H](C)CC[C@@H]1[C@@]24OO3 | 93.6% (inactive)
